Compound activity as filed in PubChem.
Sampled rows, rich in hits. Any-hit rate of the full collection: about 3.1%.
rTrxR1 inhibitor – qHTS Assay for Inhibitors of Mammalian Selenoprotein Thioredoxin Reductase 1 (TrxR1): qHTS | Thioredoxin reductase 1, cytoplasmic (Rattus norvegicus), O89049 | recombinant rTrxR1, NADPH fluorescence consumption, selenite substrate | Potency, µM (top dose mostly 114 µM), most hits filed as inhibitors | 390,000 compounds, 1% hits | AID 588453, 2011; note: nearly all actives have a fitted effect of over 65% in size
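Rat TrxR1 (90 nM in the dispensed reagent) was pre-reduced with 400 uM NADPH for 5 min at room temperature, then incubated with compound for 15 min. After 400 uM selenite was added, NADPH fluorescence (Ex 340/Em 450 nm) was followed for 8 min.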
mIDH1 inhibitor – qHTS for Inhibitors of mutant isocitrate dehydrogenase 1 (IDH1): qHTS; Isocitrate dehydrogenase [NADP] cytoplasmic (Homo sapiens), O75874; IDH1-R132H enzyme, NADPH consumption, diaphorase/resazurin fluorescence; Potency, µM (highest dose often 76.6 µM), actives largely listed as inhibitors; 390,000 compounds, 0.093% hits; note: nearly all actives have a fitted effect of over 65% in size
Target sequence (O75874 whole entry R132H, stated change not applied): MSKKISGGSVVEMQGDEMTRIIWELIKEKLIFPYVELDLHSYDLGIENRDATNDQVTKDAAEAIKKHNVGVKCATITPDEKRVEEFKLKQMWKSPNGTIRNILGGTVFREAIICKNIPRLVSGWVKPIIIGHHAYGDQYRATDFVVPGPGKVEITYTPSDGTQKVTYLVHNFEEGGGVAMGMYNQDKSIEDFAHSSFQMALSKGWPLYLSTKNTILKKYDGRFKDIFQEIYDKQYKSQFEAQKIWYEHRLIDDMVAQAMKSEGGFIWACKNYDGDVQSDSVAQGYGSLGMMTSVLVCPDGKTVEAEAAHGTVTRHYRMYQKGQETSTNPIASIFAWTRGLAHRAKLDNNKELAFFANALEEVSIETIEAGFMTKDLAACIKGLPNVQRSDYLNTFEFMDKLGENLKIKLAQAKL
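IDH1-R132H (0.5 ug/mL dispensed) in pH 7.5 Tris buffer was preincubated 30 min with compound, then given a substrate mix of 0.016 mM NADPH and 2 mM alpha-KG for 80 min at room temperature; remaining NADPH was read by diaphorase/resazurin fluorescence.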
Nrf2 inh – Nrf2 qHTS screen for inhibitors | Potency, µM (series often up to 46 µM), actives largely listed as inhibitors | A549 ARE-Fluc reporter, luciferase luminescence, 18-24 h | AID 504444, 2011 | 360,000 compounds, 2.1% hits; note: nearly all actives have a fitted effect of over 60% in size
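Nrf2 activity is the BugLite luminescence, read 15 min after reagent at room temperature, following CellTiter-Fluor cytotoxicity readout (30 min, 37C). Compound titrations were applied for 18-24 h to 5000 A549 ARE_Fluc cells/well in 5% FBS OPTI-MEM.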
A549 tox – Nrf2 qHTS screen for inhibitors: counterscreen for cytotoxicity. 390,000 compounds, 0.16% hits. Potency, µM (highest dose often 46 µM), most hits filed as inhibitors. A549 ARE-Fluc cells, CellTiter-Fluor viability, 18-24 h. AID 504648, 2011
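A549 ARE-Fluc cells in 5% FBS OPTI-MEM, 5000 cells/well, rested 2 h then exposed to compounds in concentration-response for 18-24 h at 37 °C. Viability by CellTiter-Fluor fluorescence (Ex 405/Em 525) after 30 min; luciferase luminescence (BugLite, 15 min, RT) read afterwards.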
Mito fusion yeast – qHTS Assay for Small Molecule Inhibitors of Mitochondrial Division or Activators of Mitochondrial Fusion | 320,000 compounds, 0.23% hits | Potency, µM (top dose mostly 46.1 µM), usual class: activators | S. cerevisiae fusion-defective mutant growth rescue, CellTiterGlo 48 h; note: nearly all actives have a fitted effect of over 45% in size
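S. cerevisiae fusion-defective temperature-sensitive mutants (e.g. fzo1-1, mgm1-5) grown 48 h at 37C in YPEG (ethanol/glycerol non-fermentable) medium with 23 nl compound per well; growth rescue read as CellTiterGlo luminescence.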
TrxR1 substrate – qHTS Assay for Substrates of Mammalian Selenoprotein Thioredoxin Reductase 1 (TrxR1): qHTS; Thioredoxin reductase 1, cytoplasmic (Rattus norvegicus), O89049; purified TrxR1 substrate turnover, NADPH consumption readout; Potency, µM (series often up to 114 µM); 390,000 compounds, 0.01% hits; note: nearly all actives have a fitted effect of over 50% in size
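Rat TrxR1, dispensed at 90 nM, was prereduced with 400 uM NADPH (final) for 5 min at ~22 deg C, then incubated with compound 15 min before 400 uM selenite. A first-read NADPH fluorescence drop versus no-compound background flagged substrates.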
Numbers stand for hits; – = inactive; ? = inconclusive; · = no result shown; [ ] = another dose, or the depositor's remark. Calls come from the whole dose curve; as a rule, active = well fitted curve in the direction sought with a large enough effect; inconclusive = small, poorly fitted or top-dose-only effect, or another doubt; inactive = no such curve, though single readings can be large; an effect the other way counts as inactive or inconclusive.

SMILES	rTrxR1 inhibitor	mIDH1 inhibitor	Nrf2 inh	A549 tox	Mito fusion yeast	TrxR1 substrate
CCc1ccc(NC(=O)Cn2c(=O)n(CCCC(=O)NCCc3ccc(OC)c(OC)c3)c(=O)c3ccccc32)cc1	–	–	–	–	·	–
Cc1cccc(N2CCN(CC(=O)Nc3ccc(S(=O)(=O)N4CCOCC4)cc3)CC2)c1C	–	–	16µM	–	–	–
CCOc1ccc(N2CC(c3nc4ccccc4n3CCOc3ccc(CC)cc3)CC2=O)cc1 (stereo unspecified)	–	–	–	–	·	–
CCOC(=O)CSc1nc2sc3c(c2c(=O)n1-c1ccc(OC)cc1)CCN(C)C3	–	–	?	–	–	–
O=C(CSCc1cnn(-c2ccccc2)c1-n1cccc1)NCc1ccc2c(c1)OCO2	–	–	–	–	22.4µM	–
Cc1nc2nncn2c(Nc2ccc(F)cc2)c1C	–	–	?	–	·	–
Cc1cc2c(c(C)c1Cl)C(c1ccc3c(c1)OCO3)CC(c1ccccc1)O2 (stereo unspecified)	–	·	–	–	·	–
C=CCn1c(SCC(=O)N2CCOCC2)nc2scc(-c3ccco3)c2c1=O	45µM	–	?	·	–	–
O=[N+]([O-])c1cc(Cl)c(O)c2ncccc12	?	–	21µM	?	–	–
COc1ccc(C(=O)N2CCN(Cc3ccc4c(c3)OCO4)CC2)cc1OC	–	–	16µM	–	–	–
CC(=O)Nc1ccc2oc(-c3ccccc3)nc2c1	–	–	?	–	?	–
C#CCOCCOCCOCCNc1nc(N2CCN(C(=O)CCCCCCCCCCNC(=O)[C@H]([C@@H](C)CC)n3cc(CCCCN=C(N)N)nn3)CC2)nc(N2CCN(C(=O)CCCCCCCCCCNC(=O)[C@@H]([C@H](C)O)n3cc(C)nn3)CC2)n1	–	–	23.1µM	?	–	–
Cc1ccnc(NC(c2cc(C)ccc2O)c2ccc3cccnc3c2O)c1 (stereo unspecified)	5µM	·	?	–	·	–
CCOc1ccc(NC(=O)c2ccc(F)c(S(=O)(=O)N3CCN(c4ccccn4)CC3)c2)cc1	–	–	?	–	–	–
O=C(NC1CCCCC1)c1ccc(CSc2nc3cccnc3n2Cc2cccc(F)c2)cc1	–	–	?	–	·	–
Cc1ccc(-c2c(C(=O)N/N=C/c3cccs3)nnn2-c2nonc2N)cc1	–	–	–	–	–	–
N#Cc1ccc(-c2csc(NNC(=O)c3ccc(Br)cc3)n2)cc1	–	–	·	?	–	–
COC(=O)c1ccc(/C=C2/SC(=S)N(CCCC(=O)Nc3ccc(O)cc3)C2=O)cc1	–	–	–	–	–	–
COc1cc(/C=C2\CCc3ccccc3C2=O)cc(OC)c1OC	?	–	–	–	–	–
C=CCC[C@H](Cc1ccc(F)cc1)C(=O)OC[C@@H](C)NC(=O)[C@@H](CC=C)CC(=O)N[C@H](CO)Cc1ccccc1	–	–	21µM	?	·	–
Cc1ccc(-c2nnn(CC(=O)N(c3ccccc3F)C(C(=O)NC3CCCC3)c3ccco3)n2)o1 (stereo unspecified)	–	–	–	?	–	–
COc1cccc(CNC(=O)c2ccc3c(c2)nnn3C2CCCC2)c1	–	–	?	–	·	–
CCCNC(=O)c1ccc2c(c1)C1C3CCC(C3)C1C(c1ccccc1)N2 (stereo unspecified)	–	–	21µM	?	–	–
CCN(CC)CCNC(=O)c1ccc2c(c1NCCO)C(=O)c1ccccc1C2=O	–	–	3.3µM	?	–	–
CCc1nnc(NC(=O)Cc2ccc(S(=O)(=O)N3CCCCC3)cc2)s1	–	–	21µM	–	–	–
SMILES	rTrxR1 inhibitor	mIDH1 inhibitor	Nrf2 inh	A549 tox	Mito fusion yeast	TrxR1 substrate
CCCCCn1c(=O)[nH]c2cc(C(=O)N3CCN(c4ccc(C(C)=O)cc4)CC3)ccc2c1=O	–	–	21µM	–	–	–
CC(C)(C)C(=O)Cn1c(=O)n(-c2ccc(Cl)cc2)c(=O)c2c3c(sc21)CCCC3	–	–	–	–	·	–
COC(=O)c1cc(S(=O)(=O)N2CCOCC2)c(Cl)cc1N1CCOCC1	–	–	–	–	–	–
Cc1cc(OCC(=O)Nc2cccc(S(=O)(=O)N3CCCC3)c2)ccc1Cl	–	–	16µM	–	–	–
CCOC(=O)c1cc([N+](=O)[O-])c([N+](=O)[O-])cc1NC(C)=O	3.2µM	–	–	–	–	–
CCc1ccc(-c2nc(CSCC(=O)N3CCN(c4ccccn4)CC3)c(C)o2)cc1	–	–	16µM	?	–	–
N#CCSc1nc2c(c(=O)n1Cc1ccco1)C1(CCCC1)Cc1ccccc1-2	45µM	–	–	–	–	–
O=C(/C=C/c1ccc(Br)o1)Nc1nccs1	28µM	–	?	–	–	–
CNc1ccc(Br)cc(C(=O)/C=C/c2ccc(OC)cc2OC)c1=O	14µM	–	–	–	?	–
Cc1ccc(NC(=O)CN2CCc3cc4c(cc3C2C)OCCCO4)cc1C (stereo unspecified)	–	–	26µM	–	–	–
NC(=S)n1[nH]c(-c2ccc([N+](=O)[O-])cc2)c(N=Nc2ccc(O)cc2)c1=O	–	–	?	–	–	–
Cc1cc(NC(=O)CS(=O)(=O)c2cn(Cc3ccc(F)cc3)c3ccccc23)no1	–	–	21µM	–	–	–
Cc1ccc(NC(=O)c2cc3c(s2)CCC3)cc1S(=O)(=O)N1CCOCC1	–	–	21µM	–	–	–
CCCC(O)(CCN1CCOCC1)c1ccc(Br)cc1 (stereo unspecified)	35.5µM	–	–	–	–	–
CC(C)(C)c1ccc(C2CC2C(=O)N/N=C\c2ccc[nH]2)cc1 (stereo unspecified)	?	–	1.6µM	5.8µM	–	–
Cc1ccc(NC(=S)NC2CCSc3ccccc32)cc1C (stereo unspecified)	–	–	23µM	–	–	–
Cc1ccc(NS(=O)(=O)c2ccc(N3CCCC3=O)cc2)cc1C	·	·	15µM	–	·	·
COc1ccc(S(=O)(=O)NCCc2cn3ccsc3n2)cc1OC	–	–	·	–	·	–
COc1ccc(C2C(=O)N(C3CCCCCC3)CC(=O)N2CCC2=CCCCC2)cc1 (stereo unspecified)	–	–	·	–	·	–
O=C(CN1CCN(CCN2C(=O)c3cccc4cccc(c34)C2=O)CC1)c1ccc(F)cc1	?	–	–	–	–	–
